Measurements: PubChem BioAssay (Tox21)
Inconclusive results are not listed. Entries that show only a call come without a potency. Activity calls are given as the source filed them. The call rests on the fitted dose curve; in most records, active means well fitted activation curve with a large enough effect in the repeat runs; inconclusive means weak or mixed curves; inactive means flat fitted curve, though single readings scatter.

assay: Caspase-3/7 induction in HepG2 cells by small molecules, qHTS assay (AID 1346978); conditions: HepG2 caspase-3/7 activation, Caspase-Glo luminescence, 17 h; series mostly up to 92.4 µM; further: nearly all actives have a fitted effect of over 15% in size
Method in brief: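 Caspase-3/7 induction was measured by Caspase-Glo 3/7 luminescence (30 min, room temperature) after a 17 hr compound exposure of wild-type HepG2 cells seeded at 2,000 per well and pre-incubated 5 hr.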
Potency means the concentration at half of the fitted maximal effect.

Row | SMILES | Potency
1 | CCOP(=S)(OCC)Oc1cc(C)nc(N(CC)CC)n1 | inactive
2 | Cc1ccc([N+](=O)[O-])[c]2c1[O][Hg]2 | inactive
3 | CC(=O)[O][Sn]([c]1ccccc1)([c]1ccccc1)[c]1ccccc1 | 306 nM (active)
4 | C=C(C)C(=O)[O][Sn]([CH2]CCC)([CH2]CCC)[CH2]CCC | 2170 nM (active)
5 | CNC(=O)/C=C(\C)OP(=O)(OC)OC | inactive
6 | CC(C)C(Nc1ccc(C(F)(F)F)cc1Cl)C(=O)OC(C#N)c1cccc(Oc2ccccc2)c1 (centres undefined) | inactive
7 | N#Cc1ccc(N(CC(N)=O)CC(F)(F)F)cc1C(F)(F)F | inactive
8 | O=C(O)CCCCCCNC1c2ccccc2CCc2ccccc21 | inactive
9 | C=CC(=O)[O][Sn]([CH2]CCC)([CH2]CCC)[CH2]CCC | 2430 nM (active)
10 | NC(=O)C(Cl)Cl | inactive
11 | Cc1cccc(Cc2cnc[nH]2)c1C | inactive
12 | N#CSCc1ccccc1 | inactive
13 | CCOP(=O)(OCC)Oc1cc(C)nc(C(C)C)n1 | inactive
14 | OCC(Br)CBr (centres undefined) | inactive
15 | N#CCCl | inactive
16 | C=CC(=C)C | inactive
17 | CCn1cc[n+](C)c1 (tested in a mixture with another compound) | inactive
18 | CC(=O)[O][Pb]([c]1ccccc1)([c]1ccccc1)[c]1ccccc1 | 2430 nM (active)
19 | CCCCc1ccccc1 | inactive
20 | CCNS(=O)(=O)C(F)(F)C(F)(F)C(F)(F)C(F)(F)C(F)(F)C(F)(F)C(F)(F)C(F)(F)F | inactive

Row | SMILES | Potency
21 | Oc1ccc(Cl)c(Cl)c1 | inactive
22 | O=C(Nc1ccc(F)cc1F)c1cccnc1Oc1cccc(C(F)(F)F)c1 | inactive
23 | ClC1(Cl)C2(Cl)C3(Cl)C4(Cl)C(Cl)(Cl)C5(Cl)C3(Cl)C1(Cl)C5(Cl)C24Cl (centres undefined) | inactive
24 | CC(C)=CCN1CC[C@@]2(C)c3cc(O)ccc3C[C@@H]1[C@@H]2C | inactive
25 | CC1CN1 (centres undefined) | inactive
26 | CC(C)c1c(CN(C)C(C)Cc2ccccc2)n(C)n(-c2ccccc2)c1=O (centres undefined) | inactive
27 | Cc1nn(-c2cc(NS(C)(=O)=O)c(Cl)cc2Cl)c(=O)n1C(F)F | inactive
28 | CCC[CH2][Sn]([CH2]CCC)([CH2]CCC)[CH2]CCC | 68600 nM (active)
29 | O=S1(=O)OCC2C(CO1)C1(Cl)C(Cl)=C(Cl)C2(Cl)C1(Cl)Cl (centres undefined) | inactive
30 | C[C@]12C/C(=C/O)C(=O)C[C@@H]1CC[C@@H]1[C@@H]2CC[C@@]2(C)[C@H]1CC[C@]2(C)O | inactive
31 | [Cl][Hg][c]1ccccc1 | inactive
32 | CCCCCON=O | inactive
33 | ClC(Cl)C(Cl)(Cl)Cl | inactive
34 | COC(=O)/C=C(\C)OP(=O)(OC)OC | inactive
35 | CCCCC(CC)COC(=O)c1ccccc1C(=O)OCC(CC)CCCC (centres undefined) | inactive
36 | O=C(Cl)c1ccccc1F | inactive
37 | CC1(C)[C@H](/C=C2\CCSC2=O)[C@@H]1C(=O)OCc1coc(Cc2ccccc2)c1 | inactive
38 | CCCCN(CCCC)C(=S)S | inactive
39 | CCCN | inactive
